Results published in PubChem BioAssay (NCI).
The panel holds about 83,000 compounds, 20% with a hit somewhere; the sample as a whole holds those more often.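 Percent growth is the endpoint: 0 to 100 indicates growth inhibition (40 means 60% inhibition), 0 means no net growth, and negative values indicate cell death.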 Calls of active or inactive are those of the source.

What follows are molecules tested on TK-10 renal (assay: NCI-60 one-dose screen, 48 h (100 = growth as untreated, 0 = no growth, -100 = all killed)). Details: 10 µM unless noted.
Experimental: Growth inhibition of the TK-10 human tumor cell line is measured as a screen for anti-cancer activity. Cells are grown in 96 well plates and exposed to the test compound for 48 hours. Compounds are tested at a single concentration, which is 10^-5 M for most compounds. The reported endpoint is percent growth (GI% or GIPRCNT), where numbers from 0 - 100% represent growth inhibition, and numbers from -100% - 0 represent cell death. For example, a value of 40 represents 60% growth inhibition. A value of 0 means no net growth occurred over the course of the experiment. A value of -40 indicates 40% of cells at the beginning of the experiment died by the end of the experiment. A value of -100 means all cells are dead at the end of the experiment.
NCI-60 Human Tumor Cell Lines Screen was performed using the standard one-dose NCI protocol, which is described in more detail at https://dtp.cancer.gov/discovery_development/nci-60/default.htm.
Compounds with GIPRCNT values below 10 were considered active. Activity score was based on GIPRCNT using the following formula: […]
Score is 0 for GIPRCNT values of 100 or above, 50 for GIPRCNT values of 0, and 100 for GIPRCNT values of -100.
With `C/C(=C(/c1ccc(Cl)cc1)c1ccc(OCCN)cc1)c1ccc(C)cc1` the growth was 116% (inactive). For `O=C(N/N=C/c1ccc[nH]1)c1[nH]c2ccc(Br)cc2c1-c1ccccc1`, the growth was 44.5% (inactive). In the case of `O=C(N/N=C/c1ccc(Br)s1)c1[nH]c2ccc(Br)cc2c1-c1ccccc1`, the growth was 109% (inactive). `Cc1nc(-c2cc3ccccc3oc2=O)ccc1C(=O)/C=C/c1ccc(Cl)c(Cl)c1` was tested, and the growth was 117% (inactive). In the case of `CCOC(=O)c1c(NC(=O)c2cccc(C(F)(F)F)c2)sc2cc(O)ccc12`, the growth was 183% (inactive). For `CCOC(=O)c1csc(NC(=O)CSc2nc3sc4c(c3c(=O)n2-c2ccc(Cl)cc2)CCCC4)n1`, the growth was 125% (inactive). `CN1C(=S)N(C)C2C1NN=C1SC(c3ccccc3)=CC(=O)N12` (stereo not given) was tested, and the growth was 97.7% (inactive). In the case of `COC(=O)C1CN(S(=O)(=O)/N=C2\NC(=O)NC2=C(Cl)Cl)C1`, the growth was 139% (inactive). With `COC(=O)C(Cc1ccccc1)NS(=O)(=O)/N=C1\NC(=O)NC1=C(Cl)Cl` (stereo not given) the growth was 118% (inactive). `Cn1c(SCC(=O)Nc2ccc(-c3nc4ccc([N+](=O)[O-])cc4[nH]3)cc2)nc2ccccc2c1=O` was tested, and the growth was 132% (inactive). In the case of `COc1ccc(-c2nc3ccc(-c4nnc(SCC(=O)Nc5ccc(C(=O)/C=C/c6ccc(Cl)cc6)cc5)o4)cc3[nH]2)cc1OC`, the growth was 134% (inactive). In the case of `C#Cc1nc(C2=C(C)/C(=N/OCc3ccccc3)CC2)cs1`, the growth was 158% (inactive). In the case of `COc1cc(/C=C/C(=O)c2cc(OC)c(OC)c(OC)c2)ccc1Oc1nc(NCCO)nc(N2CCOCC2)n1`, the growth was 20.9% (inactive). `O=C1c2c(c3c4cccnc4[nH]c3c3ccc4ccccc4c23)C(=O)N1CCO` was tested, and the growth was 127% (inactive). `O=C1NC(=C(Cl)Cl)/C(=N/S(=O)(=O)N2CCCCC2CC2(C(F)(F)F)N=N2)N1` (stereo not given) was tested, and the growth was 63.4% (inactive). In the case of `NC(=O)c1c(NC(=O)c2ccc(C3CCCCC3)cc2)sc2c1CCC(=O)C2`, the growth was 16.7% (inactive). `COc1ccc(/C=N/Nc2ccnc3cc(Cl)ccc23)cc1Cl` was tested, and the growth was -81.6% (active). `Cc1cc2nc3c4cc(Cl)ccc4n(CC(=S)NCCN(C)C)c3nc2cc1C` was tested, and the growth was 55.6% (inactive). In the case of `O=C(N/N=C/c1ccc([N+](=O)[O-])s1)c1[nH]c2ccc(Br)cc2c1-c1ccccc1`, the growth was 83.3% (inactive). `N#Cc1c(-c2ccc(Cl)cc2)nc2c(-c3ccccc3)c(Nc3ccccc3)nn2c1N` was tested, and the growth was 139% (inactive). In the case of `NS(=O)(=O)c1cccc(Nc2nc(SCC(=O)c3ccc(Br)cc3)nc3ccccc23)c1`, the growth was 124% (inactive). With `O=C(CSc1nccc(=O)[nH]1)Nc1ccc(-c2nc3ccccc3[nH]2)cc1` the growth was 116% (inactive). In the case of `CN1CCN(Cc2ccc(NC(=O)c3cncc(C#Cc4cnc5ccc(N6CCSCC6)nn45)c3)cc2C(F)(F)F)CC1`, the growth was -25.9% (active). With `N#Cc1nc(-c2ccccc2)oc1N1CCC(CO)C1` (stereo not given) the growth was 104% (inactive). In the case of `CCN1C(=S)N(CC)C2C1N=C(SC)N2/N=C/C=C/c1ccccc1[N+](=O)[O-]` (stereo not given), the growth was 125% (inactive). With `CCN1C(=S)N(c2ccccc2)C2NC(=O)N(/N=C/C=C/c3ccccc3OC)C21` (stereo not given) the growth was 105% (inactive). With `C#Cc1nc(C2=C(C)C(=O)/C(=N/OC(C)=O)C2)cs1` the growth was 151% (inactive). `COC(=O)C(C)NS(=O)(=O)/N=C1\NC(=O)NC1=C(Cl)Cl` (stereo not given) was tested, and the growth was 140% (inactive). For `CC(C)NC(=O)c1cc(-c2ccc(NC(=O)Nc3ccc(N4CCOCC4)c(C(F)(F)F)c3)cc2)nc2cccnc12`, the growth was 143% (inactive). In the case of `CNC(=O)c1cc(-c2ccc(NC(=O)Nc3ccc(N4CCOCC4)c(C(F)(F)F)c3)cc2)nc2cccnc12`, the growth was 156% (inactive). `CC(C)(C)OC(=O)N1C(=O)c2c(c3c4ccccc4[nH]c3c3ccc4ccccc4c23)C1=O` was tested, and the growth was 36.8% (inactive). `C/C(=N/NC(N)=S)c1ccc(Nc2nc(SCC(C)C)nc(-c3ccc(F)cc3)c2C#N)cc1` was tested, and the growth was 8.09% (active). For `O=C(CSc1nc2sc3c(c2c(=O)n1-c1ccc(Cl)cc1)CCCC3)NNC(=O)Nc1cccc(C(F)(F)F)c1`, the growth was 48.3% (inactive). With `COc1cccc(OC)c1-c1nnn(C)c1C(=S)N1CCN(c2ccc([N+](=O)[O-])cc2Cl)CC1` the growth was 105% (inactive). In the case of `O=C1C2=C(C(=O)c3c(O)cccc31)C(c1ccco1)c1sc(=O)[nH]c1S2` (stereo not given), the growth was 146% (inactive). With `COc1ccc(-n2c(SCC(=O)Nc3ccc(-c4nc5ccccc5[nH]4)cc3)nc3ccccc3c2=O)cc1` the growth was 107% (inactive). `COc1cc(-c2nc3ccc(-c4nnc(SCC(=O)Nc5ccc(C(=O)/C=C/c6ccc(Cl)cc6)cc5)o4)cc3[nH]2)cc(OC)c1OC` was tested, and the growth was 120% (inactive). For `Cc1c(NC(=O)CSc2nc3sc4c(c3c(=O)n2-c2ccc(Cl)cc2)CCCC4)c(=O)n(-c2ccccc2)n1C`, the growth was 109% (inactive). With `COc1cc(OC)c(S(=O)(=O)NNC(=O)c2ccncc2)cc1C(=O)/C=C/c1ccc(C)cc1` the growth was 145% (inactive). With `Nc1nc(N)c2c(n1)NC(c1ccc(F)cc1)CC(c1ccc(Nc3nc(NCCO)nc(Nc4ccc(Cl)cc4)n3)cc1)=N2` (stereo not given) the growth was 111% (inactive).
